# Laboratory results from the supplement of paper PMC7261846.
# ± gives the uncertainty stated by the source.
# System: Candida albicans SNY425 biofilm
# Assay: biofilm OD600 with compound plus antifungal (OD600 (absorbance)); higher = more biofilm remaining
# [1] = assay detail: disruption of 24-h mature biofilm (compound + antifungal for a second 24 h)
# [2] = assay detail: sustained inhibition (compound + antifungal during 90-min adherence and 24-h growth)
Structure (SMILES),biofilm OD600 [1],biofilm OD600 [2]
CC(NC(=O)C(Cc1ccccc1)NC(=O)OCc1ccccc1)C(=O)CF (stereo not drawn) + OC(Cn1cncn1)(Cn1cncn1)c1ccc(F)cc1F [fluconazole] (first compound 12.5 µM),0.287 ± 0.011,0.119 ± 0.0049
CC(C)c1nc(CN(C)C(=O)N[C@H](C(=O)N[C@@H](Cc2ccccc2)C[C@H](O)[C@H](Cc2ccccc2)NC(=O)OCc2cncs2)C(C)C)cs1 [ritonavir] + CC[C@H](C)C[C@H](C)CCCCCCCCC(=O)N[C@H]1C[C@@H](O)[C@@H](NCCN)NC(=O)[C@@H]2[C@@H](O)CCN2C(=O)[C@H]([C@H](O)CCN)NC(=O)[C@H]([C@H](O)[C@@H](O)c2ccc(O)cc2)NC(=O)[C@@H]2C[C@@H](O)CN2C(=O)[C@H]([C@@H](C)O)NC1=O [caspofungin] (first compound 12.5 µM),0.159 ± 0.0069,0.12 ± 0.009
CCCC[C@@H](C=O)NC(=O)[C@H](CC(C)C)NC(=O)OCc1ccccc1 [Calpeptin] + CC[C@H](C)C[C@H](C)CCCCCCCCC(=O)N[C@H]1C[C@@H](O)[C@@H](NCCN)NC(=O)[C@@H]2[C@@H](O)CCN2C(=O)[C@H]([C@H](O)CCN)NC(=O)[C@H]([C@H](O)[C@@H](O)c2ccc(O)cc2)NC(=O)[C@@H]2C[C@@H](O)CN2C(=O)[C@H]([C@@H](C)O)NC1=O [caspofungin] (first compound 12.5 µM),0.263 ± 0.0082,0.174 ± 0.0085
NC(N)=NCCC[C@H](NC(=O)[C@@H]1CCCN1C(=O)[C@H](N)Cc1ccccc1)C(=O)CCl + C[C@@H]1[C@H](O)[C@@H](C)/C=C/C=C/C=C/C=C/C=C/C=C/C=C/[C@H](O[C@@H]2O[C@H](C)[C@@H](O)[C@H](N)[C@@H]2O)C[C@@H]2O[C@](O)(C[C@@H](O)C[C@@H](O)[C@H](O)CC[C@@H](O)C[C@@H](O)CC(=O)O[C@H]1C)C[C@H](O)[C@H]2C(=O)O [amphotericin B] (first compound 12.5 µM),0.291 ± 0.0073,0.213 ± 0.0082
